The source of these data is PubChem BioAssay.

Calls of active or inactive are those of the source.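 How the source made its calls, unless noted: active means inhibition above 20% together with a positive visual image hit; inconclusive means visual image hit but inhibition not above 20%; inactive means no visual image hit.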 Where a SMILES comes first, the peptide text is derived from it.

Test [1] in a line: inhibitors of TNFa-induced NFkB p65 translocation, primary screen, imaging, HUVEC, MLSMR starter and 10KST1 sets (AID 438).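 Further: compound added about 3h40 before a 20 min TNFalpha stimulation.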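 On inhibition: signal is the nuclear over cytoplasmic p65 intensity ratio per well.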 As to conditions: HUVEC TNFa-induced p65 nuclear translocation; cell count: measured here: nuclei count (cytotoxicity indicator), at 2.08 µM; inhibition: at 2 µM, stronger effect = higher value, 0% TNFa-plus-vehicle, 100% no-TNFa wells.
The nature of test [2]: inhibitors of mutant huntingtin aggregation, primary screen, imaging, exon1htt(103Q)mCFP cells, high-content imaging (AID 483;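 active means visual image review flags a hit and inhibition of aggregation exceeds 20%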;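 further: compound exposure lasted 3 days before fixation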;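 on nuclei count: percent of the per-plate median nuclei count of sample wells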). As to conditions: exon1htt(103Q)mCFP cell line, aggregate imaging, at 2 µM; inhibition of aggregation: stronger effect = higher value; nuclei count: measured here: cell count, toxicity.
The nature of test [3]: inhibitors of E-selectin induction by TNFa, primary screen, imaging, HUVEC, immunofluorescence, MLSMR starter and 10KST1 sets (AID 487;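 active means visually confirmed hit in the image check and inhibition above 20%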;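 on inhibition: signal is fraction of cell area covered by stained E-selectin grains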;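 on nuclei count: 100% = median nuclei count of all wells on the same plate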). The following applies: HUVEC TNFalpha-induced E-selectin immunofluorescence imaging, at 2 µM; inhibition: stronger effect = higher value; nuclei count: measured here: cell number, toxicity.
The target in test [4] is Voltage-gated potassium channel subunit beta-2 (Rattus norvegicus) (UniProt P62483). Briefly: KvBeta enzyme negative modulators, primary screen, biochemical, NADPH fluorescence (AID 622;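 active means fluorescence slope higher than the sample average by over 3 SD, cut at about -0.22 in these data, passing the limit was not always enough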;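 further: slope of raw intensity against log time taken from 70 to 1610 s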). The following applies: recombinant KvBeta, 4-cyanobenzaldehyde reduction, at 10 µM, stronger effect = higher value.
Sequence of Voltage-gated potassium channel subunit beta-2 (Rattus norvegicus) (P62483 whole entry, looked up): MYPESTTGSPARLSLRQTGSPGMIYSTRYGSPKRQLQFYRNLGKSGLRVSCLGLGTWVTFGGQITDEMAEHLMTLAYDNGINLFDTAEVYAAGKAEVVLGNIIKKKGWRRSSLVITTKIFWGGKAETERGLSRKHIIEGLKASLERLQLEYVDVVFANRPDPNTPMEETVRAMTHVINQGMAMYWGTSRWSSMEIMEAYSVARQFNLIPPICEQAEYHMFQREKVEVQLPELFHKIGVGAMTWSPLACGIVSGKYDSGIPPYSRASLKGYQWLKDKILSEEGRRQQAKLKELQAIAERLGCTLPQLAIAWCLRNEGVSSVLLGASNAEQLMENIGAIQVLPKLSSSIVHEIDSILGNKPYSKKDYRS
Test [5] has the same target. Briefly: KvBeta positive modulators, primary screen, biochemical, NADPH fluorescence (AID 623;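 active means NADPH fluorescence slope more negative than the mean of all samples by about 3 SD, 99.7% confidence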;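 further: fluorescence intensity change per second fitted from 20 to 320 s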). The following applies: Recombinant KvBeta, NADPH fluorescence decrease slope, 10 min; at 10 µM; stronger effect = lower value.
For test [6], the target named is Alpha-2C adrenergic receptor (Homo sapiens) (UniProt P18825). Briefly: modulators of alpha2C/GIRK thallium flux, primary screen, cell-based, HEK293 alpha2C/GIRK1/2 (AID 624;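 active means fluorescence slope after compound addition differing from the mean of all screened samples at 99.7% confidence, in either direction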;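 further: slope of fluorescence ratio to pre-addition baseline per second over 15 to 24 s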). As to conditions: thallium flux BTC fluorescence, at 10 µM, actives lie on both sides.
Sequence of Alpha-2C adrenergic receptor (Homo sapiens) (P18825 whole entry, looked up): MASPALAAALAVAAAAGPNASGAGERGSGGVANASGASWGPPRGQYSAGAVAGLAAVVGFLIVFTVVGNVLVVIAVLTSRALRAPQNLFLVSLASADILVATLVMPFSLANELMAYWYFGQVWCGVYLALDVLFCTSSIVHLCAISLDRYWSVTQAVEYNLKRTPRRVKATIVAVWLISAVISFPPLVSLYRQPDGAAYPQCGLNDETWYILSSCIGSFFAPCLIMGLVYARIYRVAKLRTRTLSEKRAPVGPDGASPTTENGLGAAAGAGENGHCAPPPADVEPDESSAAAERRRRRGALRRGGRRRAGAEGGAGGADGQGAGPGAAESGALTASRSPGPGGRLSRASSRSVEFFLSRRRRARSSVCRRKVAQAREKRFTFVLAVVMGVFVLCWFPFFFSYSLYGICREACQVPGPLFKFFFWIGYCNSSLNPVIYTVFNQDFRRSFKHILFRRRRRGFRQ
Test [7] is described as follows: inhibitors of Sendai virus-induced IRF3 signaling, primary screen, TLR/RLR signaling modifier project, cell-based, Sendai virus stimulus, luciferase, 10K MLSCN set (AID 602276;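 active means inhibition at or above 50% at 10 µM; inactive means inhibition below 50%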;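 further: firefly luciferase from ISG56 promoter only with Renilla not read in this screen; 0% = Sendai virus plus DMSO and 100% = medium plus DMSO without virus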). The following applies: HEK293 RL24 IRF3 luciferase reporter, at 10 µM, stronger effect = higher value. Background: Reporter assays use an easily measured gene product as a stand-in for the process of interest.

The nature of test [8]: inhibitors of poly I:C-induced TLR3 signaling, primary screen, cell-based, poly I:C stimulus, luciferase, 10K MLSCN set (AID 602277;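 active means inhibition of the reporter signal at or above 50%; inactive means inhibition below 50%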). As to conditions: HEK293-TLR3 RL24 IRF3 luciferase reporter, at 10 µM, stronger effect = higher value.

Take `CCCC(=O)N1CC(=O)Nc2ccc(C)cc2C1c1ccc(F)cc1` (centres undefined): in test [1], the cell count came out at 698. Further, the inhibition – broadly, the drop in the measured response relative to a control, in per cent – in test [1] is -9.1% (inactive); in test [3], -21.3% (inactive); in test [7], 3.95% (inactive); in test [8], 24.9% (inactive). Moreover, in test [2], the inhibition of aggregation was 7.9% (inactive). For the same compound, the nuclei count was found to be 103% in test [2] and 111% in test [3]. For the same compound, the fluorescence slope in test [4] is -0.513 (inactive). Besides, the NADPH fluorescence slope in test [5] is -3e-05 (inactive). For the same compound, the slope in test [6] is 0.00518 (inactive).
As for `CCOc1ccc(N2CC(C(=O)NCCc3ccc(OC)c(OC)c3)CC2=O)cc1` (centres undefined), the cell count in test [1] amounted to 458. The inhibition is -3.8% (inactive) in test [1], -59.3% (inactive) in test [3], 20.4% (inactive) in test [7] and 25.1% (inactive) in test [8]. For the same compound, the inhibition of aggregation in test [2] was -9.6% (inactive). Also, the nuclei count stood at 112% in test [2] and 163% in test [3]. Also, in test [4], the fluorescence slope is -0.456 (inactive). Further, in test [5], the NADPH fluorescence slope is -3.5e-05 (inactive). The slope in test [6] is 0.00548 (inactive).
`COc1cc(-n2nc(C)c3c2OC(N)=C(C#N)C3c2ccccc2)c(Cl)c(Br)c1O` (centres undefined): the cell count in test [1] was found to be 490. The inhibition is -1.6% (inactive) in test [1], -8.7% (inactive) in test [3], 18.2% (inactive) in test [7] and 14.7% (inactive) in test [8]. The inhibition of aggregation in test [2] is 2.1% (inactive). The figures for the nuclei count in test [2] and in test [3] were 71.4% and 108%, respectively. Also, the fluorescence slope in test [4] is -0.397 (inactive). Further, the NADPH fluorescence slope in test [5] was -3.5e-05 (inactive). Further, the slope in test [6] is 0.00309 (inactive).
Regarding `Cc1c(-n2c(CN3C(=O)c4ccccc4C3=O)nc3ccccc3c2=O)c(=O)n(-c2ccccc2)n1C`, the cell count in test [1] amounted to 407. In addition, the inhibition in test [1] is -8.4% (inactive); in test [3], 77.1% (inactive); in test [7] it was 5.03% (inactive); in test [8] it was 24.9% (inactive). Besides, the inhibition of aggregation in test [2] was -10.1% (inactive). Moreover, the nuclei count came to 115% in test [2] and 95.8% in test [3]. In addition, the fluorescence slope in test [4] is -0.619 (inactive). For the same compound, the NADPH fluorescence slope in test [5] is 1.1e-05 (inactive). For the same compound, the slope in test [6] was 0.00583 (inactive).
Regarding `N#Cc1ccc(COC(=O)Cn2nnc(-c3ccccc3)n2)cc1`, the cell count in test [1] was 503. In addition, the inhibition in test [1] is -15.2% (inactive); in test [3], -124% (inactive); in test [7], 9.56% (inactive); in test [8], 19.4% (inactive). Besides, the inhibition of aggregation in test [2] was -8.3% (inactive). Also, the nuclei count in test [2] came out at 98.8%; in test [3], 121%. Besides, the fluorescence slope in test [4] is -0.614 (inactive). Further, the NADPH fluorescence slope in test [5] was -1.6e-05 (inactive). Further, the slope in test [6] is 0.00648 (inactive).
On to `CCOc1ccc2ccccc2c1C(=O)N1CCN(c2ccccc2)CC1`, for which the cell count in test [1] is 287. Further, the inhibition was -3% (inactive) in test [1], 44.7% (inactive) in test [3], 46.4% (inactive) in test [7] and 56.3% (active) in test [8]. Moreover, the inhibition of aggregation in test [2] is 41.9% (inactive). Also, the figures for the nuclei count in test [2] and in test [3] were 15.6% and 64.1%, respectively. Also, the fluorescence slope in test [4] was -0.423 (inactive). Also, the NADPH fluorescence slope in test [5] is -1.3e-05 (inactive). Moreover, the slope in test [6] was 0.0036 (inactive).
For the compound `Cn1c2ccc(F)cc2c2ncn(CCN3CCOCC3)c(=O)c21`, the cell count in test [1] was found to be 719. The inhibition in test [1] was -8.9% (inactive); in test [3], -39.1% (inactive); in test [7], -47.2% (inactive); in test [8], 99.1% (active). Also, the inhibition of aggregation in test [2] is -7.4% (inactive). Besides, the nuclei count in test [2] worked out at 81.6%; in test [3], 109%. Besides, in test [4], the fluorescence slope was -0.424 (inactive). In addition, the NADPH fluorescence slope in test [5] is -1.5e-05 (inactive). In test [6], the slope is 0.00608 (inactive).
As for `O=C(CCCCn1c(=O)c2ccccc2n(Cc2ccc(Cl)cc2)c1=O)NCc1ccco1`, the cell count in test [1] stood at 613. The inhibition is -7.3% (inactive) in test [1], -95.8% (inactive) in test [3], 45.2% (inactive) in test [7] and 33.2% (inactive) in test [8]. Also, in test [2], the inhibition of aggregation is -8.5% (inactive). In addition, the nuclei count in test [2] came to 81.8%; in test [3], 110%. The fluorescence slope in test [4] was -0.466 (inactive). Moreover, in test [5], the NADPH fluorescence slope was -1.3e-05 (inactive). For the same compound, in test [6], the slope was 0.00636 (inactive).
As for `Cc1ccc(NCC(O)C(O)C(O)CO)cc1C` (centres undefined), the cell count in test [1] worked out at 516. The inhibition in test [1] is 0.6% (inactive); in test [3], -52.4% (inactive); in test [7] it was 8.39% (inactive); in test [8], 8.99% (inactive). Moreover, the inhibition of aggregation in test [2] is 1.3% (inactive). In addition, the nuclei count in test [2] worked out at 115%; in test [3], 128%. The fluorescence slope in test [4] is -0.455 (inactive). For the same compound, the NADPH fluorescence slope in test [5] was 5.8e-07 (inactive). The slope in test [6] was 0.00562 (inactive).
In the case of `COC(=O)CN1C(=O)CC(C)(C)S(=O)c2ccccc21` (centres undefined), the cell count in test [1] came out at 769. The inhibition in test [1] is -9.2% (inactive); in test [3], -44% (inactive); in test [7] it was 4.76% (inactive); in test [8], 22.2% (inactive). Besides, the inhibition of aggregation in test [2] was 13.9% (inactive). For the same compound, the nuclei count in test [2] worked out at 82.6%; in test [3] it was 98.5%. Further, the fluorescence slope in test [4] is -0.574 (inactive). Also, the NADPH fluorescence slope in test [5] is -5.2e-05 (inactive). The slope in test [6] is 0.00765 (inactive).
On to `CCCC(NC(=O)CNC(=O)C(C)(C)C)C(=O)O` (centres undefined) (HELM PEPTIDE1{[CC(C)(C)C(=O)[*:2]].G.[CCCC(N[*:1])C(=O)O]}$$$$V2.0), for which the cell count in test [1] is 678. For the same compound, the inhibition in test [1] was 0.5% (inactive); in test [3] it was 63.7% (inactive); in test [7], 14.8% (inactive); in test [8] it was 11.8% (inactive). Moreover, the inhibition of aggregation in test [2] was 12.5% (inactive). Further, the nuclei count in test [2] came to 104%; in test [3], 97.4%. In addition, the fluorescence slope in test [4] was -0.499 (inactive). Further, in test [5], the NADPH fluorescence slope is -1.3e-05 (inactive). Further, in test [6], the slope is 0.00543 (inactive).
As to `O=C(NCc1ccc2c(c1)OCO2)C1CCCN(S(=O)(=O)c2cccnc2)C1` (centres undefined), the cell count in test [1] was 584. Further, the inhibition was 7.6% (inactive) in test [1], -65.3% (inactive) in test [3], 8.73% (inactive) in test [7] and 23.4% (inactive) in test [8]. Besides, in test [2], the inhibition of aggregation was -1.4% (inactive). Also, the nuclei count was 96.3% in test [2] and 119% in test [3]. The fluorescence slope in test [4] is -0.575 (inactive). For the same compound, the NADPH fluorescence slope in test [5] is -2.7e-05 (inactive). Besides, the slope in test [6] is 0.00636 (inactive).
As to `CC(C)CNS(=O)(=O)c1ccc(CCC(=O)N2CCOCC2)cc1`, the cell count in test [1] turned out to be 647. For the same compound, the inhibition was 1.1% (inactive) in test [1], -45.6% (inactive) in test [3], 8.44% (inactive) in test [7] and 21.1% (inactive) in test [8]. In addition, the inhibition of aggregation in test [2] is -3% (inactive). In addition, the nuclei count in test [2] and in test [3] was 104% each time. Moreover, the fluorescence slope in test [4] was -0.471 (inactive). In test [5], the NADPH fluorescence slope is -4.8e-05 (inactive). Further, in test [6], the slope was 0.00694 (inactive).
On to `COc1ccccc1OCC(=O)Nc1cccc(-c2nc3ccccc3o2)c1`, for which the cell count in test [1] stood at 468. The inhibition in test [1] was 0% (inactive); in test [3], -65.1% (inactive); in test [7] it was -0.911% (inactive); in test [8], -2.39% (inactive). In test [2], the inhibition of aggregation was 1% (inactive). Besides, the results for the nuclei count in test [2] and in test [3] were 61.8% and 110%, respectively. Moreover, the fluorescence slope in test [4] was -0.374 (inactive). In addition, in test [5], the NADPH fluorescence slope is -1.4e-06 (inactive). For the same compound, the slope in test [6] was 0.00387 (inactive).
